In PubChem BioAssay AID1456 (Vanderbilt High Throughput Screening Facility, 2008):
Out of some 190,000 compounds screened, about 4,100 (2.2%) were called active. This is one part of a sample in which actives are shown more often than they occur. Values without a mark were called inactive.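 The calls were made as follows: active = thallium flux slope and its plate-corrected score both differing from the plate sample mean at a set confidence after two filtering rounds, in either direction; inactive = the rest.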

What follows are molecules tested against Solute carrier family 12 member 5 (Homo sapiens) (UniProt Q9H2X9) (assay: modulation of human KCC2 ion transport – cell-based, HEK293 KCC2, FluoZin-2 fluorescence, MLSMR, primary screen (AID 1456;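 also: slope of fluorescence scaled to starting intensity during 10 to 20 s after thallium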)). Conditions: KCC2 cells, thallium flux FluoZin-2 fluorescence; at 10 µM.
Sequence of Solute carrier family 12 member 5 (Homo sapiens) (Q9H2X9 whole entry, looked up): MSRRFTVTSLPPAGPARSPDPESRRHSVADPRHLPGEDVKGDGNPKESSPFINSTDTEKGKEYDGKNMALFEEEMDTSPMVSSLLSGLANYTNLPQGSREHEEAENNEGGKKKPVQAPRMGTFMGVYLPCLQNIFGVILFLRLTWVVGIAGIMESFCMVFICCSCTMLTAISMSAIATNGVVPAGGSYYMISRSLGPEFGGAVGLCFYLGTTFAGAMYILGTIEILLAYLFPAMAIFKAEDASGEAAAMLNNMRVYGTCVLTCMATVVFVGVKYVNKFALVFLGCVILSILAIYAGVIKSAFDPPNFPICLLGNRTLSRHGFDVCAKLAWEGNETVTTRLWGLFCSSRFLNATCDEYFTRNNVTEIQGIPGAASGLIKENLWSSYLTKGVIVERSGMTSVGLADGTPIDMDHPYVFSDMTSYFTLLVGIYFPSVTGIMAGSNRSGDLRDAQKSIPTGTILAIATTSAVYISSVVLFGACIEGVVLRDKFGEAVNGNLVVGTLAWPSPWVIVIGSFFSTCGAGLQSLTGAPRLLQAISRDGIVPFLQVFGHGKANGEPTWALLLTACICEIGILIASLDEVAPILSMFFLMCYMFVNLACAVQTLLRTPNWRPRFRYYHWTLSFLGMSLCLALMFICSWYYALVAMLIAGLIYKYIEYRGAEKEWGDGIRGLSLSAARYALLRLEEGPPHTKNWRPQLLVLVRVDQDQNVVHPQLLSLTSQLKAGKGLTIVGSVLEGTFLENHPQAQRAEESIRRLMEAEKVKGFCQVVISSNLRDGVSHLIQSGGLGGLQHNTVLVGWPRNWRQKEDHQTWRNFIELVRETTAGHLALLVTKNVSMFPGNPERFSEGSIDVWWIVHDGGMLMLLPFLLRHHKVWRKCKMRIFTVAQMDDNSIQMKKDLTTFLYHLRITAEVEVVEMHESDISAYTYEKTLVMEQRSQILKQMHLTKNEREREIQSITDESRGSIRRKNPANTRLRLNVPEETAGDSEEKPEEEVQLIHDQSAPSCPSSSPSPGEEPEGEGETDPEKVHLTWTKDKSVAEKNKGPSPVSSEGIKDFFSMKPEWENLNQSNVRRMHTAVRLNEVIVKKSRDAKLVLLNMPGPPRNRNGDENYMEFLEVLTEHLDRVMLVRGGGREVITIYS

Row | Compound | B-score of Tl+ flux slope (higher = more flux/activation; lower = inhibition)
1 | O=C(Nc1ccccc1)C1CC(=O)n2c(nc3ccccc32)N1 (stereo not drawn) | 0.778
2 | O=C(CSc1nc2ccccc2o1)N/N=C/c1ccccc1C(=O)O | 0.867
3 | CCCCCC(=O)NC(=S)NNC(=O)c1ccc([N+](=O)[O-])cc1 | 11.7 (active)
4 | CC(=O)NC(CC(=O)Nc1nccs1)c1ccccc1 (stereo not drawn) | 0.0448
5 | COc1ccc2c(c1)c1ncn(Cc3ccccn3)c(=O)c1n2C | -0.189
6 | CN(CC(O)COc1ccc(S(=O)(=O)N2CCOCC2)cc1Cl)C1CCCCC1 (stereo not drawn) | 0.0176
7 | O=C(Cn1cnc2cc([N+](=O)[O-])ccc2c1=O)NC(=O)NCc1ccccc1 | -0.182
8 | CCc1c(SCCC(=O)O)nc2ccccc2c1C | 3.44 (active)
9 | O=C(NCC1CCCO1)c1ccccc1-c1nc(-c2ccccc2Cl)no1 (stereo not drawn) | -1.09
10 | CCn1c(-c2ccncc2)n[nH]c1=S | -0.798
11 | COc1ccc(OC)c(S(=O)(=O)Nc2ccccc2F)c1 | 1.79
12 | COc1cc(OC)cc(/C(N)=N/O)c1 | -0.654
13 | O=c1c(-c2ccc(Cl)cc2)[n+]([O-])c2ccccc2n1OCc1nc2ccccc2[nH]1 | 2.99
14 | Cc1cc(C)nc(Nc2n[nH]c(-c3ccccc3N)n2)n1 | 0.274
15 | O=C(Nn1c(SCc2ccc([N+](=O)[O-])cc2)nc2ccccc2c1=O)c1ccc(F)cc1 | 0.0971
16 | CC(=O)N1N=C(c2ccncc2)OC1(Cc1ccccc1)Cc1ccccc1 | -0.683
17 | CCc1ccccc1NC(=O)CSc1nnc(CCNC(=O)OC(C)(C)C)o1 | -1.55
18 | CC(C)(C)NC(=O)NC(=O)COC(=O)Cc1ccc(Cl)cc1Cl | 0.383
19 | CCN1CCN(C(=O)CCN2C(=O)c3ccccc3C2=O)CC1 | 0.322
20 | CCCc1ccc(C(=O)[C@@H]2[C@@H](C(C)=O)N3c4ccc(F)cc4C=C[C@@H]3[C@@]23C(=O)Nc2ccccc23)cc1 | 0.383
21 | COC(=O)c1ccc(S(=O)(=O)NCc2ccccc2)n1C | -0.343
22 | Cc1ccc2c(c1)nnc1nnc(SCC(=O)O)n12 | -0.0291
23 | COc1ccccc1OCc1nc2ccccc2s1 | -1.36

Row | Compound | B-score of Tl+ flux slope (higher = more flux/activation; lower = inhibition)
24 | CC1CCCCN1S(=O)(=O)c1ccc(C(=O)Nc2nnc(-c3cccs3)o2)cc1 (stereo not drawn) | 6.64 (active)
25 | C/C(=N\NC(=O)c1cccnc1)c1ccc(-n2ccnc2)cc1 | 0.898
26 | CC(CNS(=O)(=O)c1ccc(Br)cc1)CN(C)C (stereo not drawn) | 0.781
27 | CCOC(=O)c1ccccc1N1C(=O)C2Sc3[nH]c(=O)sc3C(/C=C/c3ccccc3)C2C1=O (stereo not drawn) | -6.82 (active)
28 | O=C(Nc1nc2ccc([N+](=O)[O-])cc2s1)c1ccncc1 | 0.253
29 | S=c1[nH]nc(CSCc2ccc(Cl)cc2Cl)n1-c1ccccc1 | 38.3 (active)
30 | CC(O)c1nc2c(c(=O)n(C)c(=O)n2C)n1C (stereo not drawn) | 0.852
31 | Cc1ccc(-c2nc(SCC(=O)Nc3ccccc3OC(F)F)c3c(C)c(C(=O)O)sc3n2)cc1 | -0.62
32 | COCCNC(=S)N1CCN(C)CC1 | 1.24
33 | CC(Oc1ccc2ccccc2c1)C(=O)NNC(=S)NC(=O)c1ccco1 (stereo not drawn) | 25.4 (active)
34 | O=C(CC1SC(=Nc2ccccc2F)N(CCN2CCOCC2)C1=O)Nc1ccc(F)cc1F (stereo not drawn) | 0.206
35 | CC(C)N1C(=O)C2C(C(=O)NC3CCCCC3)C3C=CC2(O3)C1C(=O)NC1CCCC1 (stereo not drawn) | -0.424
36 | O=C(Nc1ccc([N+](=O)[O-])cc1)C1CC12CCC2 (stereo not drawn) | -0.552
37 | Cc1cc(-c2csc(N)n2)c(C)n1Cc1ccccc1 | 1.01
38 | O=C(c1cc(-c2ccc(O)cc2)on1)N1CCCc2ccccc21 | -2.96 (active)
39 | CCc1c(C)nc2c(-c3ccccc3)c(C)nn2c1Nc1ccc(NC(C)=O)cc1 | 0.635
40 | CN(C)c1ccc(C=C2C(=O)OC3(CCCC3)OC2=O)cc1 | -0.977
41 | CC1CN(c2nc(Nc3ccccc3)nc(N)c2[N+](=O)[O-])CC(C)O1 (stereo not drawn) | -0.457
42 | Fc1ccc2nc(-c3ccccc3)nc(SCc3nnc(-c4ccccc4)o3)c2c1 | 41.8 (active)
43 | CCC(=O)NC(=Nc1nc2ccccc2s1)NC(=O)CC | 41 (active)
44 | O=C(Nc1cc(Cl)cc(Cl)c1)C(NCCCO)c1ccccc1 (stereo not drawn) | -0.607
45 | CCOC(=O)C1CCCN(C(=O)C2CCN(c3nnc(-n4cccc4)s3)CC2)C1 (stereo not drawn) | -0.42
46 | COc1cccc(-c2nnc(NC(=O)c3ccc(S(=O)(=O)N(CC(C)C)CC(C)C)cc3)o2)c1 | 18.6 (active)

Row | Compound | B-score of Tl+ flux slope (higher = more flux/activation; lower = inhibition)
47 | O=C(N/N=C/c1ccc(Br)o1)c1cncc(Br)c1 | 7.4 (active)
48 | Cc1ccc(N=Cc2c(O)cc(C)oc2=O)c(C)c1 | 1.91
49 | Cc1ccc(NC(=O)/C(=C/c2ccc([N+](=O)[O-])cc2)NC(=O)c2ccccc2)cc1 | -1.36
50 | CC(=O)Nc1ccc(S(=O)(=O)NC2(C(F)(F)F)C(=O)NC(C)=C2C#N)cc1 (stereo not drawn) | -0.983
51 | Cc1ccc2cc(/C=N/NC(=O)[C@@H]3CCCN3)c(Cl)nc2c1 | 0.721
52 | CCCNc1c(N)c(=O)c1=O | 0.441
53 | CC(C)c1cc(CN2CCOCC2)cc(C(C)C)c1O | -0.911
54 | COc1ccc(CNC(=O)C(Cc2ccccc2)n2cccc2)cc1 (stereo not drawn) | -2.15
55 | Fc1ccc(COc2cccc(-c3n[nH]c(=S)o3)c2)cc1 | 69.9 (active)
56 | CCc1nnc(NC(=O)c2sc3nc(C)cc(COC)c3c2N)s1 | 0.922
57 | CCOc1c(Nc2cccc(Cl)c2)c(=O)c1=O | -0.192
58 | Cc1cc(C)nc(SC(C)C(=O)N/N=C/c2cccs2)n1 (stereo not drawn) | 5.07 (active)
59 | COc1cc(CN2CCN(Cc3ccc(C)cc3)CC2)c([N+](=O)[O-])cc1OC | -0.767
60 | N=c1c2c3c(sc2ncn1N)CCCC3 | 1.3
61 | CC(C)N1CCC(=NNc2ccc([N+](=O)[O-])cc2S(=O)(=O)N2CCOCC2)CC1 | 0.0282
62 | COc1ccccc1NC(=S)NC(=O)C(C)C | 1.52
63 | COc1ccc(/C=C/C(=O)Nc2ccc(C)cc2)cc1S(=O)(=O)N1CCOCC1 | 0.752
64 | COC(=O)c1ccccc1NC(=S)NC(=O)c1ccccc1F | 4.93
65 | CC1CCN(c2c(NCc3ccc(C(=O)NCc4ccccc4)cc3)c(=O)c2=O)CC1 | -1.1
66 | Cc1ccc2nc(SCc3nnc(-c4ccccc4[N+](=O)[O-])o3)c(C#N)cc2c1 | 0.799
67 | Cc1nc(C(=O)N2CCCC(C(=O)c3ccc(Cl)cc3)C2)cs1 (stereo not drawn) | -0.00258
68 | C/C(CC(=O)NC(C)c1ccccc1)=N\NC(N)=S (stereo not drawn) | -0.13
